The record followed here is PubChem BioAssay (NCATS).

“And” between values parts separate entries of the source, which are not always exact repeats. Equal values may be shown once. Records with an inconclusive call do not appear. Values without a mark were called inactive. The source made the active and inactive calls. Calls follow the shape of the dose curve; as a rule, active = well fitted curve in the direction sought with a large enough effect; inconclusive = small, poorly fitted or top-dose-only effect, or another doubt; inactive = no such curve, though single readings can be large or run the other way.
% is scaled to controls: 0 for no effect and ±100 for the full control effect; potency is read from the fitted curve at half-maximal effect.

A short description of this assay: qHTS Assay for Identifying Gametocytocidal Compounds (AID 743244).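 As to max response: actives lower the fluorescent signal which means gametocytes are killed.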 To be noted: P. falciparum 3D7 stage III-V gametocytes, alamarBlue, 72 h; max response: active compounds read low. The essentials:
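3D7 gametocytes, stages III–V, 20,000/well; cpd 72 h, 37 °C/5% CO2; + alamarBlue 24 h; fluor. Ex 525/Em 598.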
In general terms: In qHTS, concentration-response curves come from the screen itself.
`ClC1=C(Cl)C2(Cl)C(CBr)CC1(Cl)C2(Cl)Cl` (stereo not drawn): the max response is -1.6%.

For `CC[C@H]1CN2CCc3cc(OC)c(OC)cc3[C@@H]2C[C@@H]1C[C@H]1NCCc2cc(OC)c(OC)cc21`, the Potency is 1.41 µM (active).

Turning to `C[N+](C)(C)CCOC(=O)C(O)(c1ccccc1)c1ccccc1`, the max response was -1.74%.

As to `OC(O)C(Cl)(Cl)Cl`, the max response is -5.08%.

As for `C[N+]1(CCC(C(N)=O)(c2ccccc2)c2ccccc2)CCCCC1`, the max response is -5.02%.

For the compound `C[C@]12C=CC(=O)C=C1CC[C@@H]1[C@@H]2CC[C@@]2(C)[C@H]1CC[C@]2(C)O`, the max response is -4.85%.

`COc1cccc2c1C(=O)c1c(O)c3c(c(O)c1C2=O)C[C@@](O)(C(=O)CO)C[C@@H]3O[C@H]1C[C@H](N)[C@H](O[C@@H]2CCCCO2)[C@H](C)O1`: the Potency was 22.4 µM (active).

`CNC(C)Cc1ccc2c(c1)OCO2` (stereo not drawn): the max response was -4.91%.

As to `C[C@]12CC[C@H]3[C@@H](CC=C4C[C@@H](O)CC[C@@]43C)[C@@H]1CC[C@@H]2O`, the max response is -0.897%.

For the compound `O=C(N[C@@H]1N=C(c2ccccc2F)c2cccc3c2N(CC3)C1=O)c1cc2ccccc2[nH]1`, the max response was -8.36%.

Take `C#C[C@]1(O)CC[C@H]2[C@@H]3CCC4=CC(=O)CCC4=C3C=C[C@@]21CC`: the max response was -5.06%.

Turning to `COc1cc(CC(C)N)c(OC)cc1Br` (stereo not drawn), the max response was -17.7% and 14.6%.

As for `CC(C)NCC(O)c1ccc(N)c(C#N)c1` (stereo not drawn), the max response is 9.7%.

For the compound `CC[C@H]1C[C@@H]2C[C@H]3c4[nH]c5ccc(OC)cc5c4CCN(C2)[C@@H]13`, the max response is 5.97%.

Consider `COc1ccc2c(C(=O)c3ccc(Cl)cc3)c(C)n(CC(=O)O)c2c1`, for which the max response is 36.2%.

With `O=C1CC2(CCCC2)CC(=O)N1CCCCN1CCN(c2ncccn2)CC1`, the max response was 13.6%.

Take `COc1ccc2[nH]cc(CCN(C(C)C)C(C)C)c2c1`: the max response was -5.46%.

Consider `C[N+]1(C)[C@@H]2CC[C@H]1CC(OC(=O)C(CO)c1ccccc1)C2` (stereo partly drawn), for which the max response was -7.22% and -0.641%.

On to `Cc1ncc2n1-c1ccc(Cl)cc1C(c1ccccc1F)=NC2`, for which the max response is -2.43%.

Regarding `O=C(O)CCCCCCNC1c2ccccc2CCc2ccccc21`, the max response was -6.01%.

For `CNC(=O)NC(O)C(Cl)(Cl)Cl` (stereo not drawn), the max response is 8.2%.

Regarding `COc1ccc(CN2CCNCC2)c(OC)c1OC`, the max response was -9.77%.

Regarding `O=C(O)c1ccccc1Nc1cc(Cl)ccc1C(=O)O`, the max response is 32.7%.

As to `CC(C)C(Br)C(=O)NC(N)=O` (stereo not drawn), the max response is 6.08%.

Turning to `CC(C)=C[C@@H]1[C@@H](C(=O)OCc2coc(Cc3ccccc3)c2)C1(C)C`, the max response was -1.71%.

Regarding `c1ccc2nc(N3CCNCC3)ccc2c1`, the max response is -4.39%.

With `NC(=O)OCCCc1ccccc1`, the max response is -5.39%.

`CCN(CC)Cc1nccn1-c1ccc([N+](=O)[O-])cc1C(=O)c1ccccc1Cl`: the Potency was 16.6 µM (active).

Regarding `C[C@@H]1O[C@@H](O[C@@H]2C=C3CC[C@@H]4[C@H](CC[C@]5(C)[C@@H](c6ccc(=O)oc6)CC[C@]45O)[C@@]3(C)CC2)[C@H](O)[C@H](O)[C@H]1O`, the max response is 11.2%.

Regarding `O=C(Nc1ccc(Cl)cc1)Nc1ccc(Cl)c(Cl)c1`, the Potency is 15.8 µM (active) and 29.6 µM (active).

With `O=C(N[C@H]1N=C(c2ccccc2F)c2cccc3c2N(CC3)C1=O)c1cc2ccccc2[nH]1`, the max response is -4.83%.

As for `O=C1NC2CCCCN2C12CCN(CCCN1c3ccccc3CCc3ccc(Cl)cc31)CC2` (stereo not drawn), the Potency is 22.4 µM (active).

Take `COc1ccc2c3c1O[C@H]1[C@@H](O)C=C[C@H]4[C@@H](C2)N(C)CC[C@@]341`: the max response was 7.49%.
